Rows were chosen to be rich in hits. Some 21% of all compounds tested hit in one or more screens of this group.
DRD3 agonist: activates the human D3 dopamine receptor | P35462 | D3R DiscoveRx beta-arrestin cells, luminescence, 90 min | max activation, % | 0.58% of 410,000 active | AID 652048; in the data active = max activation above about 30%; note: 0% is about no effect
Target sequence (P35462 whole entry, looked up): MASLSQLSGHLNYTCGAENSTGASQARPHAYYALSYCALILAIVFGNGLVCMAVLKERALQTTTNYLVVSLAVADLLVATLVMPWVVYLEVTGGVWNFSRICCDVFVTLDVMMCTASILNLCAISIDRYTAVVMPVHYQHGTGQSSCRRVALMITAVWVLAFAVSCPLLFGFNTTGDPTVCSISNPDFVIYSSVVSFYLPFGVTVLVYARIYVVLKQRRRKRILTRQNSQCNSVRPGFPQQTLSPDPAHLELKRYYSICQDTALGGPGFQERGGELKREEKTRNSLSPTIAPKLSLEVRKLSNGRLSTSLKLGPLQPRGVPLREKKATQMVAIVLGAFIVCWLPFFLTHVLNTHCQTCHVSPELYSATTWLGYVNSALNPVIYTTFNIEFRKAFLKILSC
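Agonist-mode cell screen: cells plated at 1500/well and incubated overnight at 37 °C, then exposed to library compounds for 90 min at 37 °C. Detection reagent was added for 30–60 min at room temperature, and luminescence was read.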
ClpP mod: qHTS Assay for Activators of ClpP; Potency, µM (highest dose often 57.5 µM), for the others: at the highest dose activity change, negative = active; purified B. subtilis ClpP, FRET peptide cleavage, 20 min; 1.9% of 340,000 active; AID 651965, 2013; active = well fitted falling curve with a large enough effect; inconclusive = small, poorly fitted or top-dose-only effect; inactive = no such curve, though single readings can be large or run the other way; note: potency is the fitted concentration of half-maximal effect; the source files actives as falling curves though it sought activators and does not explain the sign; nearly all actives have a fitted effect of over 65% in size
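Buffer: 100 mM Tris/HCl pH8, 100 mM KCl, 0.05% low protease BSA, 2.5% glycerol, 0.01% Tween-20. ClpP 10 microg/mL final; 20 min RT; delta FRET normalized to ADEP and DMSO controls.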
IL-1B inflam inh: inflammasome signaling inhibition, IL-1 beta readout; 4.7% of 360,000 active; AID 743279; THP-1 LPS/ATP IL-1B secretion, AlphaLISA, 16 h; stronger effect = lower value; activity change, % at 57.5 µM; in the data active = activity change below about -50%; inconclusive = mostly about -30% to -49%; note: % is set by controls: 0 for no effect and ±100 for the full control effect
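Secreted IL-1B measured by AlphaLISA bead assay after 16 h compound exposure of THP-1 cells; compounds (final up to 57.5 uM) added 1 h before LPS (250 ng/mL) and ATP (1.25 mM) stimulation; lower signal means less secretion.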
DRD3 antagonist: blocks the human D3 dopamine receptor; max response, negative = inhibition, %; AID 652054; D3R cells, DiscoveRx beta-arrestin luminescence, antagonist mode; stronger effect = lower value; 2.5% of 360,000 active; in the data active = max response below about -50%; inconclusive = no clear call, values can overlap the other calls; note: % is set by controls: 0 for no effect and ±100 for the full control effect
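Cells expressing the human receptor were seeded at 1500 cells/well, incubated overnight at 37 degrees C in 5% CO2, then exposed to library compounds with dopamine controls for 90 minutes at 37 degrees C before luminescent detection.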
TDP1 cell CPT: growth inhibition of DT40 Tdp1-/-;hTDP1 cells with camptothecin (screen for TDP1 inhibitors); Potency, µM (top dose mostly 46.2 µM), without a hit: top-dose activity change, negative = growth inhibition, hits mostly inhibitors; 12% of 420,000 active; chicken DT40 Tdp1-/-;hTDP1 cells + 20 nM CPT, ATP luminescence, 48 h; note: potency is the fitted concentration of half-maximal effect; % is set by controls: 0 for no effect and ±100 for the full control effect; nearly all actives have a fitted effect of over 55% in size
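Chicken DT40 Tdp1-/- cells complemented with human TDP1, 400 cells/well, exposed to compounds plus 20 nM camptothecin for at least 48 h at 37 C; viability read as ATP content by CellTiter-Glo luminescence.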
DT40 TDP1 no CPT: qHTS for Inhibitors of human tyrosyl-DNA phosphodiesterase 1 (TDP1): qHTS in cells in absence of CPT; Potency, µM (series often up to 46.2 µM), inactives show at the top dose activity change, negative = growth inhibition, usual class: inhibitors; 15% of 420,000 active; AID 686978, 2013; DT40 Tdp1-/- hTDP1 cells, no CPT, ATP luminescence, 48 h; note: potency is the fitted concentration of half-maximal effect; % is set by controls: 0 for no effect and ±100 for the full control effect; nearly all actives have a fitted effect of over 55% in size
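Growth kinetics read by CellTiter-Glo luminescence after ≥48 hr at 37 °C. Cells: DT40 Tdp1-/- stably carrying human TDP1, 400 per well, compound exposure in the absence of CPT (DMSO vehicle).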
* marks the source's active call; other numbers are inactive results; ? = inconclusive; · = no result shown; [ ] = another dose, or the depositor's remark. Unless noted, calls come from the whole dose curve; as a rule, active = well fitted inhibition curve with a large enough effect; inconclusive = small, poorly fitted or top-dose-only effect; inactive = flat fitted curve, though single readings scatter.

SMILES	DRD3 agonist	ClpP mod	IL-1B inflam inh	DRD3 antagonist	TDP1 cell CPT	DT40 TDP1 no CPT
COc1ccc2[nH]cc(CCN(C(C)C)C(C)C)c2c1	-3	·	·	·	?	-28%[92.5 µM]
O=C1NC(=O)N(c2cccc(Cl)c2)C(=O)/C1=C\c1ccc(Sc2nc3ccccc3[nH]2)o1	-14	0%	-11	-18	?	?
COc1ccccc1NC(=O)Cn1c(=O)n(-c2cccc(Cl)c2)c(=O)c2sc3ccccc3c21	8	2%	·	·	13µM*	6.5µM*
Cc1c(Cl)cccc1NC(=O)c1oc2ccc(S(=O)(=O)N3CCC4(CC3)OCCO4)cc2c1C	19	-12%	·	·	4.1µM*	4.1µM*
COCC(=O)N1Cc2ccccc2-n2nncc2C1	0	2%	15	-5	-4%	-19%
Cc1cccc(C)c1N1CCN(c2c(C)cccc2C)CC1	-5	·	14	-5	1%	0%
O=c1[nH]c2ccccc2n1C1CCN(Cc2ccc(-c3nc4ccccc4nc3-c3ccccc3)cc2)CC1	-16	?	0	-92*	12µM*	15µM*
CC(=O)OC(C)(C)/C=C/C(=O)C(C)(O)C1[C@H](O)C[C@@]2(C)C3CC=C4C(CC[C@@H](O)C4(C)C)[C@]3(CO)C(=O)C[C@]12C (stereo partly specified)	7	-2%	-98*	0	0.018µM*	0.01µM*
O=C1NCN(c2ccccc2)C12CCN(C(c1ccccc1OC(F)(F)F)c1nnnn1-c1ccc3c(c1)OCCO3)CC2 (stereo unspecified)	2	-4%	?	0	?	?
CN(C)C(=O)Oc1ccc(-c2cn3cc(C(F)(F)F)ccc3n2)cc1	2	10µM*	-12	23	3%	-15%
Nc1ccc2c3c(cccc13)CC2	-1	14µM*	9	-13	-10%	-27%
CC(=O)C1CCC2C3CCC4CC(O)CCC4(C)C3C(=O)CC12C (stereo unspecified)	-3	1%	27	-24	-1%	-27%
Clc1ccc(OCCCN2CCCC2)cc1Cl	-36	2%	-10	-66*	?	?
CCCNC(=O)N1[C@H]2CC[C@@H]1C(C(=O)OC)=C(c1cccc(Cl)c1)C2	3	1%	39	-3	?	?
CC1(C)C(O)CC(O)[C@]2(C)C1CC(=O)[C@]1(C)C2CC[C@@]2(C)C(c3ccoc3)OC(=O)C3OC321 (stereo partly specified)	·	·	·	·	?	-8%
Cc1ccc(-c2cc(-c3ccccc3)cc(-c3ccccc3)[n+]2-c2ccccc2C(=O)O)cc1	-2	?	-2	22	9.2µM*	9.2µM*
CN(C)c1ccc(/C=C/c2cc[n+](C)c3ccccc23)cc1	5	1%	-102*	4	0.41µM*	0.23µM*
CC[C@@]1(O)C(=O)OCc2c1cc1n(c2=O)Cc2cc3c(NC(=O)CN)cccc3nc2-1	-8	1%	?	-3	0.23µM*	0.41µM*
CNCC[C@@H](Oc1ccc(C(F)(F)F)cc1)c1ccccc1	·	3%	·	·	?	?

Screening results from PubChem.
